# Results filed as inconclusive are left out. Activity calls are given as the source filed them. The call rests on the fitted dose curve; in most records, active means well fitted cell-killing curve with a large enough effect; inconclusive means small, poorly fitted or top-dose-only effect; inactive means flat fitted curve, though single readings scatter.
# Assay: qHTS of pediatric cancer cell lines to identify multiple opportunities for drug repurposing: Primary screen for U-2 OS cells (AID 1347096); further: nearly all actives have a fitted effect of over 50% in size
# Conditions: U-2 OS viability, CellTiter-Glo luminescence, 48 h; series mostly up to 46 µM; activity change, negative = cytotoxic: at the top concentration
# Description: Drug repurposing or repositioning has been offered as a strategy for drug development in oncology programs. This approach has special potential for childhood cancers and other rare or orphan diseases, where the expected return on new drug development has been a disincentive to pharmaceuticals.
# In this project we exploit the poly-pharmacology of drugs to discover new indications via phenotypic screening of a panel of 19 well-characterized cell lines derived from solid tumors seen in children and adolescents. The goal is to identify approved drugs with previously unrecognized anticancer properties that has the potential to reveal new mechanisms and biological processes involved in carcinogenesis or drug resistance. We employed a titration-based paradigm (quantitative high-throughput screening or qHTS), where all compounds were tested at multiple concentrations for their effect on cell viability. Concentration-response curves (CRCs) were derived directly from the primary screen, and both potency and efficacy values were used to identify compounds with robust bioactivity profiles. We screened the NIH Chemical Genomics Center (NCGC) Pharmaceutical Collection (NPC) and Mechanism Interrogation Plate (MIPE) small molecule collections of approved and investigational compounds against these cell lines; and measured metabolically active cells after 48 hours of compound treatment as a proxy for cell viability.
# Assay Submitter: Nathalia J. Martinez, National Center for Advancing Translational Sciences, National Institutes of Health, Rockville, MD, USA; email: natalia.martinez@nih.gov
# [1] Shen, M et al. Quantitative high-throughput phenotypic screening of pediatric cancer cell lines identifies multiple opportunities for drug repurposing. Oncotarget 2017 Dec 19;9(4):4758-4772. PMID 29435139.
# The cells were obtained from University of North Carolina (UNC), Pediatric Preclinical Testing Program (PPT), and Coriell Institute (CI).
# qHTS cell viability assay:
# Cells were assayed in growth media at a density of 500-1,000 cells/well. Five microliters of cells were dispensed into 1,536-well, white, solid-bottom, TC-treated plates (Greiner Bio One) using a multidrop dispenser and incubated at 37 degrees C, 5% CO2, under a humidified atmosphere for 5 hours. Twenty-three nanoliters of compounds and controls (neutral control DMSO or positive control bortezomib at final concentration of 2.3 µM) were subsequently transferred by Kalypsys pintool. For primary screens, the MIPE collection was tested at 11-point dilutions (final concentrations range from 0.78 nM to 46 µM) and the NPC collection at 8-point dilutions (final concentrations range from 0.59 nM to 46 µM). Compounds tested in follow-up screens were assayed at 11-point dilutions. Cells were incubated for 48 hours, followed by addition of 3 µL of CellTiter-Glo (Promega). After a 15 min incubation at room temperature, samples were analyzed for luminescence intensity using a ViewLux High-throughput CCD imager equipped with clear filters.
# Potency means the concentration at half of the fitted maximal effect.
SMILES,"activity change, negative = cytotoxic",Potency
C=C[C@@H]1CN2CCC1C[C@@H]2[C@@H](O)c1ccnc2ccccc12 (stereo not given in full),4.05% (inactive),–
O=C(N[C@H]1CN2CCC1CC2)c1ccc(Cl)cc1,18.4% (inactive),–
CC(C)(C)[C@]1(O)C[C@@H]2OC(=O)C[C@@]23C(=O)O[C@@H]2OC(=O)[C@H](O)C213 (stereo not given in full),13.6% (inactive),–
CCN(CC)C(=O)c1ccc(C2=CC3(CCNCC3)Oc3cccc(O)c32)cc1,8.34% (inactive),–
CC1=C(C(=O)O)N2C(=O)[C@@H](N)[C@H]2SC1,11.6% [at 16.1 µM] (inactive),–
COc1nn(CSP(=S)(OC)OC)c(=O)s1,-17.6% [at 92.7 µM] (inactive),–
COC(C)(C)CCCC(C)C/C=C/C(C)=C/C(=O)OC(C)C (stereo not given),4.68% (inactive),–
CC(=CCCC1=CCC(C2=CC(=O)OC2O)OC1O)CCC1=C(C)CCCC1(C)C (stereo not given),0.537% (inactive),–
C[C@]12CC[C@H](O)CC1=CC[C@H]1[C@H]3CCC(=O)[C@@]3(C)CC[C@@H]12,-11.2% (inactive),–
O=C(O)COc1nc(Cl)c(Cl)cc1Cl,-12.8% [at 92.7 µM] (inactive),–
CCCN1CCO[C@@H]2c3cc(O)ccc3OC[C@@H]21,7.16% (inactive),–
O=S(=O)(c1ccc(Cl)cc1)c1ccc(Cl)cc1,-14% [at 92.7 µM] (inactive),–
CC(C)(O)C(=O)Nc1ccc([N+](=O)[O-])c(C(F)(F)F)c1,4.46% (inactive),–
COc1ccc2c(c1)[C@]13CCCCC1C(C2)N(C)CC3 (stereo not given in full),8.05% (inactive),–
Clc1ccccc1C(c1ccccc1)(c1ccccc1)n1cccn1,2.38% (inactive),–
Oc1ccc2c3c1O[C@H]1[C@@H](O)C=C[C@H]4[C@@H](C2)NCC[C@@]341,0.155% [at 92.7 µM] (inactive),–
Nc1ccc([N+](=O)[O-])cc1,-10.4% [at 92.7 µM] (inactive),–
OCCCBr,17.2% [at 92.7 µM] (inactive),–
O=S(=O)(CC1CS1)c1ccc(Oc2ccccc2)cc1 (stereo not given),7.81% (inactive),–
c1cc2c(cc1[C@H]1OC[C@H]3[C@H]1CO[C@H]3c1ccc3c(c1)OCO3)OCO2,0.714% (inactive),–

SMILES,"activity change, negative = cytotoxic",Potency
O=C(N[C@@H](COc1ccc2[nH]c(=O)[nH]c2c1)c1ccccc1)c1cccn(Cc2ccc(F)c(F)c2)c1=O,-18.1% (inactive),–
COc1ccc2c(c1)CN(C)CC2c1ccc(Cl)c(Cl)c1 (stereo not given),0.104% (inactive),–
CCOP(=O)(OCC)C(C)NC(=O)N(CCCl)N=O (stereo not given),12% (inactive),–
C[C@]12CC[C@H]3[C@@H](CCC4=CC(=O)CC[C@@]43C)[C@H]1CC[C@H]2O,-0.0077% (inactive),–
O=[N+]([O-])c1ncc[nH]1,-3.29% (inactive),–
CC(=Cc1csc(C)n1)[C@@H]1C[C@H]2O[C@]2(C)CCC[C@H](C)[C@@H](O)[C@@H](C)C(=O)C(C)(C)[C@@H](O)CC(=O)O1,-8.25% (inactive),–
N#C[C@H](O[C@@H]1O[C@H](CO[C@@H]2O[C@H](CO)[C@H](O)[C@H](O)[C@H]2O)[C@H](O)[C@H](O)[C@H]1O)c1ccccc1,-9.53% (inactive),–
NC1=NC(=O)N2CC12 (stereo not given),21.6% (inactive),–
CC(=Cc1csc(C)n1)[C@@H]1C[C@H]2O[C@@H]2CCC[C@H](C)[C@@H](O)[C@@H](C)C(=O)C(C)(C)[C@@H](O)CC(=O)O1,-9.47% (inactive),–
C[C@@]12OC(=O)[C@]1([C@@H](O)[C@@H]1C=CCCC1)NC(=O)[C@H]2CCCl,–,235 nM (active)
CN1[C@H]2CC(O)C[C@H]1[C@H]1O[C@H]12 (stereo not given in full),9.2% (inactive),–
CC(=O)O[C@@]12CO[C@H]1C[C@H](O)[C@@]1(C)C(=O)[C@H](O)C3=C(C)[C@@H](O)C[C@@](O)([C@@H](OC(=O)c4ccccc4)[C@@H]21)C3(C)C,-3.14% (inactive),–
O=[N+]([O-])c1c2ccccc2cc2ccccc12,5.23% [at 92.7 µM] (inactive),–
Cc1c(C(=O)c2cccc3ccccc23)c2cccc3c2n1[C@H](CN1CCOCC1)CO3,-4.86% (inactive),–
CC(C)NCC(O)c1ccc([N+](=O)[O-])cc1 (stereo not given),-3.04% (inactive),–
ClC1=C(Cl)[C@]2(Cl)[C@@H]3[C@@H]4C[C@@H]([C@H]5O[C@@H]45)[C@@H]3[C@@]1(Cl)C2(Cl)Cl,-19.3% [at 92.7 µM] (inactive),–
CC(O)CN1CCN(CC(=O)[O-])CCN(CC(=O)[O-])CCN(CC(=O)[O-])CC1.[Gd+3] (stereo not given),9.64% (inactive),–
Fc1cc(Br)ccc1CBr,9.99% (inactive),–
O=S(=O)(F)Cc1ccccc1,9.79% (inactive),–
COCC1(CO)C(=O)C2CCN1CC2 (stereo not given),1.65% (inactive),–
